Values joined by “and” are separate entries in the source; they are usually repeats but may differ in a detail not shown here. Equal values may be shown once. Inconclusive results are not listed. Active and inactive are the calls of the source. Rule for the calls, unless noted: active = hit-call score of the fitted dose curve at least 0.9, where 1 is the maximum; inactive = score below 0.9.

The nature of assay [1]: ATG_NFI_CIS: Attagene CIS-FACTORIAL HepG2 Assay for human Nuclear Factor I (NFI) (AID 2282989). The settings on record: HepG2 cis-regulatory reporter, NFI response element transcription; actives raise or lower the signal. In short, it runs like this:
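Read-out: reporter mRNA via RT-PCR plus capillary electrophoresis with fluorescence detection. Transiently transfected HepG2 (endogenous TF activity on cis promoters), 24 h compound exposure; gain or loss of signal fitted against DMSO.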

Assay [2] deals with Myc proto-oncogene protein (Homo sapiens) (UniProt P01106). As to the kind of experiment: ATG_Myc_CIS: Attagene CIS-FACTORIAL HepG2 Assay for human Myelocytomatosis (Myc) Proto-Oncogene Transcription Factor (AID 2282990). To be noted: HepG2, Attagene cis-reporter transcription factor activity; actives raise or lower the signal. In short, it runs like this: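 Transiently transfected HepG2 cells bearing cis-promoter reporter units for endogenous transcription factors; 24 h exposure. Reporter mRNA measured by RT-PCR, 6-FAM primer extension, HpaI cut and capillary electrophoresis; bidirectional fit relative to DMSO.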
Chain of Myc proto-oncogene protein (Homo sapiens) (P01106 whole entry, looked up): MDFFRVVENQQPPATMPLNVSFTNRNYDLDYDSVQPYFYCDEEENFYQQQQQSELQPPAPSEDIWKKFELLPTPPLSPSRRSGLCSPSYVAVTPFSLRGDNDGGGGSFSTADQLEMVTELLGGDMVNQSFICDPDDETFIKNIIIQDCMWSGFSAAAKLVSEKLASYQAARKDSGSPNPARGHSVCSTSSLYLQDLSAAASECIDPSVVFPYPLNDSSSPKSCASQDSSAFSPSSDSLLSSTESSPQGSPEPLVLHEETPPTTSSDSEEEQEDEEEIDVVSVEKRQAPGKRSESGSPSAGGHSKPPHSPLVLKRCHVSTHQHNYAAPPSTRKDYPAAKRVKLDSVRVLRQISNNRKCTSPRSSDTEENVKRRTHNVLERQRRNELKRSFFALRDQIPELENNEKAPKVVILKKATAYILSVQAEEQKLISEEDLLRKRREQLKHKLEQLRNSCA

Assay [3] is described as follows: ATG_Oct_MLP_CIS: Attagene CIS-FACTORIAL HepG2 Assay for human Octamer-Binding Transcription Factor (Oct) (AID 2282993). To be noted: HepG2 Attagene cis-factorial Oct reporter, mRNA; actives raise or lower the signal. Summed up:
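Read-out: reporter mRNA via RT-PCR plus capillary electrophoresis of 6-FAM-labelled fragments. Transiently transfected HepG2, 24 h exposure, endogenous TF activity on cis elements. Gain or loss of signal fitted relative to DMSO.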

Assay [4] deals with Cellular tumor antigen p53 (Homo sapiens) (UniProt P04637). As to the kind of experiment: ATG_p53_CIS: Attagene CIS-FACTORIAL HepG2 Assay for human p53 Transcription Factor (AID 2282994). To be noted: HepG2 p53 cis-element reporter, Attagene mRNA; actives raise or lower the signal. Summed up: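 HepG2 cells transiently transfected with cis-regulated multiple reporter transcription units, dosed 24 h. Reporter mRNA measured by RT-PCR, 6-FAM primer extension, HpaI digestion and capillary electrophoresis; bidirectional fit relative to DMSO.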
Chain of Cellular tumor antigen p53 (Homo sapiens) (P04637 whole entry, looked up): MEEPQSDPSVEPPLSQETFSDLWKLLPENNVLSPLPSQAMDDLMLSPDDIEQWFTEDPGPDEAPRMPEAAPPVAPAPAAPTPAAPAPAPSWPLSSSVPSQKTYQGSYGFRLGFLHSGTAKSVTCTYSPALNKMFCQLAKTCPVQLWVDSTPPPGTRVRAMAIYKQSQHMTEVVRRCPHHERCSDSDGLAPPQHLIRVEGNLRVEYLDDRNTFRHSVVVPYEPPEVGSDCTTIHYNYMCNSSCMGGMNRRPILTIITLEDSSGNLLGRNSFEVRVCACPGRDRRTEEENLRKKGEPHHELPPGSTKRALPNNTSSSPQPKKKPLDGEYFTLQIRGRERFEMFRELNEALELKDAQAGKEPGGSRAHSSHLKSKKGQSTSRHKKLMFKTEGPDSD

In assay [5] the target is human Peroxisome Proliferator-activated Receptor alpha (PPARa), PPARA (gene 5465) (UniProt Q07869). The experiment in a line: ATG_PPARa_TRANS: Attagene TRANS-FACTORIAL HepG2 Assay for human Peroxisome Proliferator-activated Receptor alpha (PPARa) (AID 2283001; active = hit-call score of the fitted dose curve at least 0.9, where 1 is the maximum). In short, it runs like this: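 Measures transcriptional activity of an exogenous chimeric PPARa-Gal4 protein in transiently transfected HepG2 cells after 24 h dosing. Reporter mRNA quantified via RT-PCR and capillary electrophoresis; DMSO served as negative control.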
Chain of human Peroxisome Proliferator-activated Receptor alpha (PPARa), PPARA (gene 5465) (Q07869 whole entry, looked up, the tested form may be a part): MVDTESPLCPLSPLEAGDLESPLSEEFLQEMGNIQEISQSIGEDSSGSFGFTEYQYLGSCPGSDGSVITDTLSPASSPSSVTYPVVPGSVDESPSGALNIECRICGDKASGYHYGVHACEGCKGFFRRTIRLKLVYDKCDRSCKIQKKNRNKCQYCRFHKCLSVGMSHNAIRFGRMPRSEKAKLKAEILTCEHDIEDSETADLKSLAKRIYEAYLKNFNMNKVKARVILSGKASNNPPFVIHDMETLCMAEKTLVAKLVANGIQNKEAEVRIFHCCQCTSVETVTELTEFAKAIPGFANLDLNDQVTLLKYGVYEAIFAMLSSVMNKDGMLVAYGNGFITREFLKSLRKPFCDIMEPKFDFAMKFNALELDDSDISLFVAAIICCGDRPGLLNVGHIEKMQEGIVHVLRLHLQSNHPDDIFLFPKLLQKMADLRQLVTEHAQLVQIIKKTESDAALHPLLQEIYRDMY

Assay [6] addresses human Peroxisome Proliferator-activated Receptor delta (PPARd), PPARD (gene 5467) (UniProt Q03181). The experiment in a line: ATG_PPARd_TRANS: Attagene TRANS-FACTORIAL HepG2 Assay for human Peroxisome Proliferator-activated Receptor delta (PPARd) (AID 2283002; active = hit-call score of the fitted dose curve at least 0.9, where 1 is the maximum). Summed up:
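HepG2 cells transiently transfected with GAL4-UAS multiplexed reporter units driven by exogenous chimeric NR-GAL4 proteins; 24 h compound exposure. Reporter mRNA measured by RT-PCR, 6-FAM primer extension, HpaI digestion and capillary electrophoresis; gain of signal fitted relative to DMSO.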

The target of assay [7] is human Retinoic Acid Receptor beta (RARb), RARB (gene 5915) (UniProt P10826). The experiment in a line: ATG_RARb_TRANS: Attagene TRANS-FACTORIAL HepG2 Assay for human Retinoic Acid Receptor beta (AID 2283004; active = hit-call score of the fitted dose curve at least 0.9, where 1 is the maximum). In short, it runs like this:
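Readout is reporter mRNA induction: RNA reverse-transcribed, PCR-amplified, FAM-labelled, HpaI-cut and resolved by capillary electrophoresis. Transiently transfected HepG2 cells carrying exogenous NR–Gal4 chimeras were dosed for 24 h; activity fitted upward relative to DMSO.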

For assay [8], the target named is Retinoic acid receptor alpha (Homo sapiens) (UniProt P10276). The experiment in a line: ATG_RARa_TRANS: Attagene TRANS-FACTORIAL HepG2 Assay for human Retinoic Acid Receptor alpha (RARa) (AID 2283005; active = hit-call score of the fitted dose curve at least 0.9, where 1 is the maximum). In short, it runs like this: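 HepG2 transiently transfected with multiplex GAL4-UAS reporter units including a human RARa–GAL4 chimera; 24 h compound exposure. Reporter mRNA quantified by RT-PCR, 6-FAM labeling and capillary electrophoresis; gain of signal versus DMSO.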
Chain of Retinoic acid receptor alpha (Homo sapiens) (P10276 whole entry, looked up, the tested form may be a part): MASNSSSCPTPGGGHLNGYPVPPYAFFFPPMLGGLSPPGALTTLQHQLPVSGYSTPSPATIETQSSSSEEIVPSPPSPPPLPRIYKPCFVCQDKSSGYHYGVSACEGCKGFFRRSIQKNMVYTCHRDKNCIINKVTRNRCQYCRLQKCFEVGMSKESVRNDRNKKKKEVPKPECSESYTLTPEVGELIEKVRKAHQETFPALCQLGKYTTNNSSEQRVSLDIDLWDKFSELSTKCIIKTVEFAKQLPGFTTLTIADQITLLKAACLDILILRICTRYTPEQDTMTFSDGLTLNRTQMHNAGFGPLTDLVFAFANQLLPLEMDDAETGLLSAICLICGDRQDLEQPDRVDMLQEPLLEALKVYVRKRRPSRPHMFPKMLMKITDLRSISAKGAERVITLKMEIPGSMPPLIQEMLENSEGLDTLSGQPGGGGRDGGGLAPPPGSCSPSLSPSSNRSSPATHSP

Assay [9] has as its target Peroxisome proliferator-activated receptor gamma (Homo sapiens) (UniProt P37231). The experiment in a line: ATG_PPARg_TRANS: Attagene TRANS-FACTORIAL HepG2 Assay for human Peroxisome Proliferator-activated Receptor-gamma (PPARg) (AID 2283007; active = hit-call score of the fitted dose curve at least 0.9, where 1 is the maximum). Summed up: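 Endpoint reflects upward reporter mRNA change versus DMSO controls. Setup: transiently transfected HepG2, GAL4-UAS reporters driven by chimeric NR-Gal4, 24 h incubation, RT-PCR with capillary electrophoresis read-out.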

The target in assay [10] is Nuclear receptor subfamily 1 group I member 2 (Homo sapiens) (UniProt O75469). As to the kind of experiment: ATG_PXR_TRANS: Attagene TRANS-FACTORIAL HepG2 Assay for human Pregnane X Receptor (PXR) (AID 2283008; active = hit-call score of the fitted dose curve at least 0.9, where 1 is the maximum). Summed up:
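HepG2 cells transiently transfected with GAL4-UAS reporter units and PXR-Gal4 chimera, exposed 24 h. Reporter mRNA quantified by RT-PCR, fluorescent labelling, HpaI digestion and capillary electrophoresis; gain of signal vs DMSO.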

Assay [11] has as its target human Retinoic Acid Receptor gamma (RARg), RARG (gene 5916) (UniProt P13631). The experiment in a line: ATG_RARg_TRANS: Attagene TRANS-FACTORIAL HepG2 Assay for human Retinoic Acid Receptor gamma (RARg) (AID 2283009; active = hit-call score of the fitted dose curve at least 0.9, where 1 is the maximum;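 for AC50: AC50 is for reporter induction above DMSO meaning RARg activation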). In short, it runs like this: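 HepG2, RARg-GAL4 TRANS system, 24 h exposure; reporter mRNA by RT-PCR + CE fluorescence; increase over DMSO.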
Assay [12] concerns the target human RAR-related Orphan Receptor beta (RORb), RORB (gene 6096) (UniProt Q92753). The experiment in a line: ATG_RORb_TRANS: Attagene TRANS-FACTORIAL HepG2 Assay for human RAR-related Orphan Receptor beta (RORb) (AID 2283010; active = hit-call score of the fitted dose curve at least 0.9, where 1 is the maximum). Summed up: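 In this TRANS-format test, human HepG2 cells express chimeric NR-Gal4 fusion proteins driving GAL4-UAS reporters. After 24 h dosing, reporter transcripts are measured by fluorescent RT-PCR/capillary electrophoresis, with DMSO as negative control.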

A short description of assay [13]: ATG_NF_kB_CIS: Attagene CIS-FACTORIAL HepG2 Assay for human Nuclear Factor Kappa B (NF-kB) (AID 2282991). The settings on record: HepG2 Attagene cis-factorial NF-kB reporter mRNA; actives raise or lower the signal. In short, it runs like this:
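Endpoint from a 52-component multiplexed HepG2 reporter panel: cis-regulated transcription units transiently transfected, 24 h dosing, reporter mRNA quantified by RT-PCR and capillary electrophoresis, scored as increase or decrease against DMSO.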

A short description of assay [14]: ATG_NRF2_ARE_CIS: Attagene CIS-FACTORIAL HepG2 Assay for human Nuclear Factor Erythroid 2 Related Factor 2 (NFR2) response to Antioxidant Response Elements (ARE) (AID 2282992).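 For AC50: reporter mRNA level measured by RT-PCR and capillary electrophoresis fluorescence.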 The settings on record: HepG2 Attagene ARE/NRF2 reporter, transcription factor activity; actives raise or lower the signal. Summed up:
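HepG2 cells transiently transfected with multiplexed cis-element reporter constructs, 24 h after chemical dosing; reporter mRNA quantified by RT-PCR, fluorescent primer extension, HpaI digestion and capillary electrophoresis. Bidirectional fit relative to DMSO.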

Assay [15] can be described thus: BSK_3C_TissueFactor: BioMAP Diversity Plus: 3C Assay for Tissue Factor Biomarker Activity (AID 2282997). To be noted: BioMAP 3C HUVEC, tissue factor biomarker readout; actives raise or lower the signal. In short, it runs like this: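 Human vascular primary cells (umbilical vein endothelium) received test chemical; Tissue Factor was determined by ELISA at 24 h, and both gain and loss of signal versus DMSO were fitted.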

Assay [16] in a line: BSK_3C_uPAR: BioMAP Diversity Plus: 3C Assay for Urokinase-type plasminogen activator receptor (uPAR) Biomarker Activity (AID 2282998). The settings on record: BioMAP 3C HUVEC, uPAR biomarker ELISA; actives raise or lower the signal. In short, it runs like this:
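HUVEC primary cells; 24 h post-dose; uPAR by ELISA; gain or loss of signal fitted bidirectionally vs DMSO baseline.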

Assay [17] can be described thus: BSK_4H_Eotaxin3: BioMAP Diversity Plus: 4H Assay for Eotaxin 3 Biomarker Activity (AID 2283000).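 For outcome: CCL26 protein level quantified by ELISA in parallel with SRB cytotoxicity check.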 To be noted: primary human endothelial cells (HUVEC); actives raise or lower the signal. Summed up:
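Readout is Eotaxin-3 (CCL26) level by ELISA in primary human umbilical vein endothelial cells harvested 24 h after chemical exposure; activity fitted in both directions against DMSO control.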

Read-out in assay [18]: Intercellular Adhesion Molecule 1 (ICAM1), ICAM1 (gene 3383)
The experiment in a line: BSK_3C_ICAM1: BioMAP Diversity Plus: 3C Assay for Intercellular Adhesion Molecule 1 (ICAM1) Biomarker Activity (AID 2283003). To be noted: primary human endothelial cells (HUVEC); actives raise or lower the signal. Summed up: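 Human vascular endothelial primary cells, 3C conditions, 24 h treatment. ICAM-1 by ELISA.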

A short description of assay [19]: BSK_3C_Proliferation: Cell Proliferation Assessment in the BioMAP Diversity Plus: 3C Assay (AID 2283006).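 Note: potency may reflect either rise or fall in cell number versus DMSO.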 To be noted: primary human endothelial cells (HUVEC). In short, it runs like this: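 Proliferation of human vascular endothelial primary cells after 48 h dosing, quantified as SRB-stained protein at 560 nm relative to DMSO.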

Chain of human Retinoic Acid Receptor beta (RARb), RARB (gene 5915) (P10826 whole entry, looked up, the tested form may be a part): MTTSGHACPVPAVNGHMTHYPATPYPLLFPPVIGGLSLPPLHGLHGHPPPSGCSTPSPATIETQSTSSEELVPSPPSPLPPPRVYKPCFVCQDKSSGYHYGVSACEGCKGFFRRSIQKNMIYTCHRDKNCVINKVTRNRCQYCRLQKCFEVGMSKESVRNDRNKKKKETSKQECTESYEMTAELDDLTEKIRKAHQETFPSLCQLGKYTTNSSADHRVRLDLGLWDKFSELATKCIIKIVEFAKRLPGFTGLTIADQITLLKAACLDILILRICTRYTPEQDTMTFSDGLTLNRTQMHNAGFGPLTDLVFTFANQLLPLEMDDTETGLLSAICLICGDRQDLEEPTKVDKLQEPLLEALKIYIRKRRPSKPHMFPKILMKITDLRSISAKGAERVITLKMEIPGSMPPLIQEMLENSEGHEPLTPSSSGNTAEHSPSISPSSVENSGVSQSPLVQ
Chain of human Retinoic Acid Receptor gamma (RARg), RARG (gene 5916) (P13631 whole entry, looked up, the tested form may be a part): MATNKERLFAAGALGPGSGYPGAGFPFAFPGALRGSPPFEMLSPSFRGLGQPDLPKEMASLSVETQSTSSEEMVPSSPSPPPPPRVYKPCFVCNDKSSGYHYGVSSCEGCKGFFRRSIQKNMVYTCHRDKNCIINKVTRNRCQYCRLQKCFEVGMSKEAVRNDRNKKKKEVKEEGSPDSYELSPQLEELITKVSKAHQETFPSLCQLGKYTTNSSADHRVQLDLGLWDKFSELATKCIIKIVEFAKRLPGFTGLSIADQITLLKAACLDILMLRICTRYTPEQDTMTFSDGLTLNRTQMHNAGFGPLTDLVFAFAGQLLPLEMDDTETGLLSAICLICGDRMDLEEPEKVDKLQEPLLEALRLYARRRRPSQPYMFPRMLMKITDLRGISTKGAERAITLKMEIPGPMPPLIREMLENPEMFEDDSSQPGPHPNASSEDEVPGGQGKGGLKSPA
Chain of Peroxisome proliferator-activated receptor gamma (Homo sapiens) (P37231 whole entry, looked up, the tested form may be a part): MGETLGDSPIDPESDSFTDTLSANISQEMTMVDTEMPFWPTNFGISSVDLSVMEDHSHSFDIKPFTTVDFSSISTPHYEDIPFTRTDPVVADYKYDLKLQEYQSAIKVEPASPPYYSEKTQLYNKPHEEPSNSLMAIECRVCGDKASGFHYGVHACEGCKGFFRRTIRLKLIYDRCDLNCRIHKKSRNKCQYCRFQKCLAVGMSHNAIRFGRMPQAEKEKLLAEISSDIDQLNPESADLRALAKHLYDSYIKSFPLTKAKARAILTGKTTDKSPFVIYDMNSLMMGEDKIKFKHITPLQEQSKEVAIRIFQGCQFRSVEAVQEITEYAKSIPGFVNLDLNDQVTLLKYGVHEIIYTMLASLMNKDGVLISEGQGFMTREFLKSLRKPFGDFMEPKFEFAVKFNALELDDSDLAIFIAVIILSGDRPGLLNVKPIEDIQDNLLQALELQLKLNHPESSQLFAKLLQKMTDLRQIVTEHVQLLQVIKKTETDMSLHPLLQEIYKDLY
Chain of Nuclear receptor subfamily 1 group I member 2 (Homo sapiens) (O75469 whole entry, looked up, the tested form may be a part): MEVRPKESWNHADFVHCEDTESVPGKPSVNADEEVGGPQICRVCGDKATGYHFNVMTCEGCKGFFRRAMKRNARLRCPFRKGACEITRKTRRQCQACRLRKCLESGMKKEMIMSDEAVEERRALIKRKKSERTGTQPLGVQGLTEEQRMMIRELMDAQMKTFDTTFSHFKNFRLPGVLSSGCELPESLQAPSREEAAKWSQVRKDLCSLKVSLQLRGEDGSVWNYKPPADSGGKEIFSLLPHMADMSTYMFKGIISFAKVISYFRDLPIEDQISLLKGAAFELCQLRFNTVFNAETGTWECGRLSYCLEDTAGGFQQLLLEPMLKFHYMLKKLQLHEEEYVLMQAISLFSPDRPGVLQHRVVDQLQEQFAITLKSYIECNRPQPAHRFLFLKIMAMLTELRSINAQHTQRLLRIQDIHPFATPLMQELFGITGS
Chain of human Peroxisome Proliferator-activated Receptor delta (PPARd), PPARD (gene 5467) (Q03181 whole entry, looked up, the tested form may be a part): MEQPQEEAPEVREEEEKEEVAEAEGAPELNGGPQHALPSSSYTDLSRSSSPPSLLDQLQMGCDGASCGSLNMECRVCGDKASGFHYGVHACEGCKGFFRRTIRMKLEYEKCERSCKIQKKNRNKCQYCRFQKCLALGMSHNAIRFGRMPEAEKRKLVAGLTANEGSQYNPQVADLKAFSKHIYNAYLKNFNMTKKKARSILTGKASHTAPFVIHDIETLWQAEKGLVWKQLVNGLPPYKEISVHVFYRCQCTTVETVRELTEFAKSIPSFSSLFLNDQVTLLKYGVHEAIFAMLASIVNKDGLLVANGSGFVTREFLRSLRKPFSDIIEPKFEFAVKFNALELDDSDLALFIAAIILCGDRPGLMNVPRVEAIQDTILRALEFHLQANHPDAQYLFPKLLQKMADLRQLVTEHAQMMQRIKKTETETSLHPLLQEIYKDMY
Chain of human RAR-related Orphan Receptor beta (RORb), RORB (gene 6096) (Q92753 whole entry, looked up, the tested form may be a part): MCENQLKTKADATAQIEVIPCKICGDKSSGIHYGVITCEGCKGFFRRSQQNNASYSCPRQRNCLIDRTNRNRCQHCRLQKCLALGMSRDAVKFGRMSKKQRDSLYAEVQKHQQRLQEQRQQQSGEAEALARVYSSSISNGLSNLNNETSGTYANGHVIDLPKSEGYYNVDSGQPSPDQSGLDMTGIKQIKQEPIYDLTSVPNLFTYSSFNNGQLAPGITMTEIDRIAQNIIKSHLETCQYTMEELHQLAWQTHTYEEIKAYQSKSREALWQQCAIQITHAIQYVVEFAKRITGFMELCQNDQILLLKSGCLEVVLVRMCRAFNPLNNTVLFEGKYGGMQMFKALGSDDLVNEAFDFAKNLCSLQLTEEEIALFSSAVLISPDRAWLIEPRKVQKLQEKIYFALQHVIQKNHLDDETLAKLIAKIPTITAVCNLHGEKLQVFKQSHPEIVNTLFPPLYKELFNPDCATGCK

Broadly, the AC50 is the concentration giving half of the maximal activity seen. Consider `O=C1c2ccccc2C(=O)c2c(O)c(O)cc(O)c21`, for which the compound was classed as inactive in assay [1], in assay [2], in [3], in [4], in assay [5] and in assay [6]. Also, the compound was called inactive in [7], in assay [8], in assay [11] and in assay [12]. Moreover, the AC50 in assay [9] was 31.9 µM (active); in assay [10] it was 31.5 µM (active).
For `C=CC(F)(F)C(F)(F)C(F)(F)C(F)(F)F`, the compound was called inactive in assay [1], in [13], in [14], in assay [3], in assay [5] and in assay [9]. The compound was classed as inactive in assay [10].
As to `C=CC(=O)OCCC(F)(F)C(F)(F)C(F)(F)C(F)(F)C(F)(F)C(F)(F)F`, the compound was called inactive in assay [1], in [13], in assay [3], in assay [6], in assay [8] and in assay [9]. For the same compound, the result in assay [10] and in assay [12] was inactive. Moreover, in assay [14], the AC50 was 18.6 µM (active).
Consider `CCCCCCCCCCCCCCCCCC[N+](C)(C)Cc1ccccc1`, for which the compound was classed as inactive in assay [1], in assay [13], in assay [4], in [5], in assay [7] and in assay [8]. In assay [10], the result was inactive. For the same compound, the AC50 in assay [14] is 12.6 µM (active); in assay [3], 3.19 µM (active); in assay [15] it was 1.17 µM (active); in assay [16], 0.35 µM (active); in assay [17], 2.84 µM (active); in [18], 2.56 µM (active). The AC50 was 281 nM (active) in assay [19], 83.5 µM (active) in [9] and 89.2 µM (active) in assay [11].
Regarding `OCC1CCC(CO)CC1` (stereo not given), the result in assay [2], in assay [13], in assay [14], in assay [3], in [6] and in assay [8] was inactive. In addition, the call in assay [9] and in [11] was inactive.
Turning to `OCC(F)(F)C(F)(F)C(F)(F)C(F)(F)C(F)(F)C(F)(F)C(F)(F)C(F)(F)C(F)(F)C(F)(F)C(F)(F)F`, the outcome in assay [1], in [13], in assay [3], in [4], in assay [15] and in assay [16] was inactive. Moreover, the result in assay [17], in assay [5], in assay [6], in assay [18], in assay [7] and in assay [9] was inactive. Moreover, the result in assay [10] and in assay [12] was inactive. For the same compound, in assay [19], the AC50 is 141 nM (active) and 224 nM (active).
Turning to `FC1(F)C=CC(F)(F)C1(F)F`, the result in [2], in assay [13], in assay [14], in assay [3], in [4] and in [7] was inactive. For the same compound, the result in [9] and in assay [10] was inactive.
For the compound `c1ccc(CNc2ncnc3c2ncn3C2CCCCO2)cc1` (stereo not given), the compound was classed as inactive in assay [2], in assay [13], in assay [3], in assay [6], in [7] and in assay [8]. In [11], the result was inactive. Also, the AC50 in assay [14] was 19.8 µM (active); in assay [9] it was 70.6 µM (active); in assay [10], 6.85 µM (active).
